Experimental findings from PubChem BioAssay AID743262 (National Center for Advancing Translational Sciences (NCATS), 2014) are described below.

Screen size: about 1,300 compounds; about 25 (2%) were called active. Entries that show only a call come without a potency. Not shown: some 9% with an inconclusive outcome. Calls come from the whole dose curve; as a rule, active = well fitted activation curve with a large enough effect; inconclusive = small, poorly fitted or top-dose-only effect; inactive = flat fitted curve, though single readings scatter. The sample as a whole holds a higher share of actives than the screen did.
Potency is the fitted concentration of half-maximal effect.

Glucagon-like peptide 1 receptor (Homo sapiens), sequence (P43220 whole entry, looked up): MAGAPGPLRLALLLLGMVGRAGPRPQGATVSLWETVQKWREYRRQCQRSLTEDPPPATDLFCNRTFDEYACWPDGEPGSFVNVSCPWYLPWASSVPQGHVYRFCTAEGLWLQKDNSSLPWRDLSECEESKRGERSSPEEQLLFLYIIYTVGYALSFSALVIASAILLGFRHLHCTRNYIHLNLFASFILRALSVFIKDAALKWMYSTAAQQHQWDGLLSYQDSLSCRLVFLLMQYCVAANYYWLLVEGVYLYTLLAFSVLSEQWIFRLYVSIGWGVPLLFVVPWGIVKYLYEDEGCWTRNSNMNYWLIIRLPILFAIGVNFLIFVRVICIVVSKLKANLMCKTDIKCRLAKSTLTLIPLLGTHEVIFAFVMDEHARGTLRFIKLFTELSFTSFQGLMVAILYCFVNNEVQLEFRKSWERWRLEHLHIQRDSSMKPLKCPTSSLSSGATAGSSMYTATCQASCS

The target of the test is Glucagon-like peptide 1 receptor (Homo sapiens) (UniProt P43220). Put plainly: qHTS of GLP-1 Receptor Agonists: Hit Validation. The settings on record: HEK293 GLP-1R, cAMP-response luciferase, 4-6 h; series mostly up to 46.1 µM. An outline of the steps:
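HEK293 cells stably co-expressing a cAMP-responsive luciferase reporter and GLP-1R (hypersensitive receptor for weak agonists; wild-type line for confirmation) were plated 12 h at 37 °C, exposed to compound 4-6 h, then read by luminescence after 12 min detection reagent.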
For orientation: qHTS replaces the single test concentration by a dilution series.
Turning to `ClCCn1cnc2c(SCc3ccccc3)ncnc21`, the Potency entry is “inactive”.
As to `COc1ccc(C(=O)COC(=O)c2cc([N+](=O)[O-])ccc2N2CCOCC2)c(OC)c1`, the Potency is 20.6 µM (active).
Consider `COc1ccc(CC(=O)OCC(=O)N2c3ccccc3CC2C)cc1OC` (stereo unspecified), for which the Potency entry was “inactive”.
The result for `Cc1cccc(C(=O)N2CCC[C@H]2C(=O)N2CCC[C@H]2C(=O)NCc2ccncc2)c1` reads “inactive”; that for `CC1CCN(CCCNC(=O)c2cc3c(Cl)nc4ccccc4c3s2)CC1`, “inactive”; that for `COc1cccc(Nc2nc(N)c([N+](=O)[O-])c(NCc3ccco3)n2)c1`, “inactive”.
As to `Cc1cccc(OCCNc2cc(N3CCOCC3)ccc2[N+](=O)[O-])c1`, the Potency result was “inactive”.
For the compound `Cc1ccc(CNc2cc(-c3nn4c(C)nnc4s3)ccc2C)s1`, the Potency result is “inactive”.
In the case of `CC(=O)c1ccc(-c2cnc3c(NC=O)cc(-c4ccccc4Oc4ccccc4)cn23)cc1`, the Potency result is “inactive”.
Consider `N#Cc1nc(-c2cccs2)oc1NCc1ccco1`, for which the Potency result was “inactive”.
As for `C#CCOc1ccc2c3c(c(=O)oc2c1)CCCC3`, the Potency entry was “inactive”.
The result for `CC(C)n1nnnc1SCC(=O)N1N=C(c2cccs2)CC1c1cccs1` (stereo unspecified) reads “inactive”; that for `COc1ccc(-c2cc(NC=O)c3ncc(-c4ccc(OC)c(OC)c4)n3c2)c(OC)c1`, 2.59 µM (active); that for `COc1ccc(C2=Nn3c(nnc3C3CCCCC3)SC2)cc1OC`, 8.2 µM (active).
Regarding `OC(c1ccccc1)c1nc(-c2csc3ccccc23)cs1` (stereo unspecified), the Potency is 7.31 µM (active).
The result for `Cc1ccnc(NC(=O)C23CC4CC(CC(C4)C2)C3)c1` reads “inactive”; that for `COc1ccc(F)cc1-c1cc(NC(C)=O)c2ncc(-c3cc(OC)c(OC)c(OC)c3)n2c1`, “inactive”; that for `COC(=O)c1ccc(OCC2c3cc(OC)c(OC)cc3CCN2C(C)=O)cc1` (stereo unspecified), “inactive”.
For `O=C(OCc1csc(-c2ccccc2)n1)c1ccccc1O`, the Potency result is “inactive”.
The result for `COc1cc2c(cc1OC)/C(=C/C(=O)c1ccccc1)NCC2` reads “inactive”.
The result for `CCOC(=O)CN1C(=O)S/C(=C/c2ccc(OCc3ccc(C(=O)O)cc3)cc2)C1=O` reads “inactive”; that for `COc1cccc(C2=CC(=O)C[C@H](c3ccc(OC)c(OC)c3)C2)c1`, “inactive”.
`COc1cccc(-c2cnc3c(NC(C)=O)cc(-c4ccc(OC)c(OC)c4)cn23)c1`: the Potency result was “inactive”.
`O=CNc1cc(-c2ccccc2)cn2c(-c3ccc(F)c(Cl)c3)cnc12`: the Potency entry was “inactive”.
The result for `COc1ccc(N/C=C/C(=O)c2ccc(OC)c(OC)c2)cc1` reads “inactive”; that for `Cc1nn(C)cc1CNC(=O)c1cnn2c(C(F)F)cc(C3CC3)nc12`, “inactive”; that for `COc1ccc(-c2csc(C(C)(NC(C)=O)c3ccccc3)n2)cc1` (stereo unspecified), “inactive”.
On to `COc1ccc(-c2cnc3c(NC=O)cc(-c4ccc(C(=O)N5CCOCC5)cc4)cn23)cc1OC`, for which the Potency result is “inactive”.
Turning to `N#Cc1c(NCCCO)nc(-c2ccccc2)c2c1CCCC2`, the Potency result was “inactive”.
As to `Cc1cc(C)c2c(N)c(C(=O)NCC3CCCCC3)sc2n1`, the Potency result was “inactive”.
The result for `OC1CCCN(c2c3c(nc4cc(-c5cccc(F)c5)nn24)CCCC3)C1` (stereo unspecified) reads “inactive”; that for `COc1cccc(-c2cnc3c(NC=O)cc(-c4ccc(N(C)C)cc4)cn23)c1`, “inactive”; that for `CC(=O)c1cc(C#N)c(SCC(=O)OC(C)(C)C)nc1C`, “inactive”.
The result for `Cc1cccc(-c2nc(C#N)c(N3CCCCCC3)o2)c1` reads “inactive”.
As for `COc1ccc(-c2cc(NC=O)c3ncc(-c4ccc(C(C)=O)cc4)n3c2)cc1OC`, the Potency entry is “inactive”.
As to `Cc1cccc(-c2nnc3sc(-c4ccccc4C)nn23)c1`, the Potency result is “inactive”.
The result for `Cc1ccc(-c2cc(NC=O)c3ncc(-c4cnn(C)c4)n3c2)cc1` reads “inactive”; that for `CCN(CC)c1nc2ccccc2nc1C(C#N)C(=O)NCCCOC` (stereo unspecified), “inactive”.
In the case of `COc1ccc(C(C)=O)cc1COC(=O)c1ccc2c(c1)OCCO2`, the Potency entry was “inactive”.
The result for `OC(CNCc1cccc(Br)c1)c1ccccc1` (stereo unspecified) reads “inactive”; that for `CCN(CC)c1ncnc2c1cnn2Cc1ccc(C)cc1`, “inactive”.
